Test results reported in the supplement of paper PMC10849652.
Targets with a hit are over-represented here; the source holds about 7,900 in all. About 0.6% of all pairs of compound and target were hits. A number with no mark means an inactive call.

Columns and labels:
Test in all cases: log2 fold change, soluble protein after heating vs DMSO (PISA); higher = thermal stabilisation; K562 cells, 10 uM, 30 min; active = over 0.2 and 3.5 SD of the protein, either way, in both replicates (recomputed)
[1] = compound: COC1=CC=C(C=C1)CN2C=CC3=C2C=C(C=C3)C(=O)NO
How it was run: (§1)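 K562 cells at 2×10^6 cells/mL were treated for 30 min with 10 μM compound, and aliquots were heated for 3 min over 48°C-58°C before pooling. Extraction used PBS with 0.5% NP-40 at 4°C, and soluble protein was the supernatant after 21,000xg for 90 min, measured by TMTpro 16plex LC-MS/MS with channel sums equalised. Thermal stability values, relative to control samples and from duplicates, are log2 fold changes.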

filanesib = compound: CON(C)C(=O)N1N=C(c2cc(F)ccc2F)S[C@@]1(CCCN)c1ccccc1 [filanesib]
How it was run: as §1

zotarolimus = compound: CO[C@H]1C[C@@H]2CC[C@@H](C)[C@@](O)(O2)C(=O)C(=O)N2CCCC[C@H]2C(=O)O[C@H]([C@H](C)C[C@@H]2CC[C@H](n3cnnn3)[C@H](OC)C2)CC(=O)[C@H](C)/C=C(\C)[C@@H](O)[C@@H](OC)C(=O)[C@H](C)C[C@H](C)/C=C/C=C/C=C/1C [zotarolimus]
How it was run: as §1

idasanutlin = compound: COc1cc(C(=O)O)ccc1NC(=O)[C@@H]1N[C@@H](CC(C)(C)C)[C@](C#N)(c2ccc(Cl)cc2F)[C@H]1c1cccc(Cl)c1F [idasanutlin]
How it was run: as §1

alisertib = compound: COc1cc(Nc2ncc3c(n2)-c2ccc(Cl)cc2C(c2c(F)cccc2OC)=NC3)ccc1C(=O)O [alisertib]
How it was run: as §1

[2] = compound: COc1cc2nc(-c3cc(F)ccc3O)nc(N[C@@H]3CNC[C@H]3C(C)(C)O)c2cc1OC
How it was run: as §1

gefitinib = compound: COc1cc2ncnc(Nc3ccc(F)c(Cl)c3)c2cc1OCCCN1CCOCC1 [gefitinib]
How it was run: as §1

[3] = compound: COc1cccc2cc(-c3nc([C@H]4CC[C@H](C(=O)O)CC4)n4ncnc(N)c34)[nH]c12
How it was run: as §1

lapatinib = compound: CS(=O)(=O)CCNCc1ccc(-c2ccc3ncnc(Nc4ccc(OCc5cccc(F)c5)c(Cl)c4)c3c2)o1 [lapatinib]
How it was run: as §1

pictilisib = compound: CS(=O)(=O)N1CCN(Cc2cc3nc(-c4cccc5[nH]ncc45)nc(N4CCOCC4)c3s2)CC1 [pictilisib]
How it was run: as §1

[4] = compound: CS(=O)(=O)c1ccc(-c2cnc(N)c(C(=O)Nc3ccccc3)n2)cc1
How it was run: as §1

crizotinib = compound: C[C@@H](Oc1cc(-c2cnn(C3CCNCC3)c2)cnc1N)c1c(Cl)ccc(F)c1Cl [crizotinib]
How it was run: as §1

[5] = compound: C[C@@H]1COCCN1C2=NC(=NC(=C2)C3(CC3)S(=O)(=O)C)C4=C5C=CNC5=CC=C4
How it was run: as §1

[6] = compound: C[C@H](C1=CC=C(C=C1)C(=O)NC2=C3C=CNC3=NC=C2)N
How it was run: as §1

duvelisib = compound: C[C@H](Nc1ncnc2nc[nH]c12)c1cc2cccc(Cl)c2c(=O)n1-c1ccccc1 [duvelisib]
How it was run: as §1

gandotinib = compound: Cc1cc(Nc2cc(CN3CCOCC3)c3nc(C)c(Cc4ccc(Cl)cc4F)n3n2)n[nH]1 [gandotinib]
How it was run: as §1

tozasertib = compound: Cc1cc(Nc2cc(N3CCN(C)CC3)nc(Sc3ccc(NC(=O)C4CC4)cc3)n2)n[nH]1 [tozasertib]
How it was run: as §1

[7] = compound: Cc1cc(SCc2sc(-c3ccc(C(F)(F)F)cc3)nc2C)ccc1OCC(=O)O
How it was run: as §1

doramapimod = compound: Cc1ccc(-n2nc(C(C)(C)C)cc2NC(=O)Nc2ccc(OCCN3CCOCC3)c3ccccc23)cc1 [doramapimod]
How it was run: as §1

ispinesib = compound: Cc1ccc(C(=O)N(CCCN)[C@@H](c2nc3cc(Cl)ccc3c(=O)n2Cc2ccccc2)C(C)C)cc1 [ispinesib]
How it was run: as §1

Sequence of UniProt Q9Y3C0 (Q9Y3C0 whole entry, looked up): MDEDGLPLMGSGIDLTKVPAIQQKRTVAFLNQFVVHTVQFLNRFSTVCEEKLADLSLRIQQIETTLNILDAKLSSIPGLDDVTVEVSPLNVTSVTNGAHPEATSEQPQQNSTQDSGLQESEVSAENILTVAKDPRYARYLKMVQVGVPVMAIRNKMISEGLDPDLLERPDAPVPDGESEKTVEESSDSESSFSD
Sequence of UniProt O43396 (O43396 whole entry, looked up): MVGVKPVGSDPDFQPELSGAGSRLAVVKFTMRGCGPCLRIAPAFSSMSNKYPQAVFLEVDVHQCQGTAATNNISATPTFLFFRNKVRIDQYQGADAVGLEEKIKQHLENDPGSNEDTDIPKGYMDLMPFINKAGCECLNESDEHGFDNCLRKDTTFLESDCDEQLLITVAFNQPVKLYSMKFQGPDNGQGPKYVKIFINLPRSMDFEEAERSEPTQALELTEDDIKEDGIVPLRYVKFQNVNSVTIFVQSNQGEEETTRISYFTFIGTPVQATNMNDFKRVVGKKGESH
Sequence of UniProt Q8IZ69 (Q8IZ69 whole entry, looked up): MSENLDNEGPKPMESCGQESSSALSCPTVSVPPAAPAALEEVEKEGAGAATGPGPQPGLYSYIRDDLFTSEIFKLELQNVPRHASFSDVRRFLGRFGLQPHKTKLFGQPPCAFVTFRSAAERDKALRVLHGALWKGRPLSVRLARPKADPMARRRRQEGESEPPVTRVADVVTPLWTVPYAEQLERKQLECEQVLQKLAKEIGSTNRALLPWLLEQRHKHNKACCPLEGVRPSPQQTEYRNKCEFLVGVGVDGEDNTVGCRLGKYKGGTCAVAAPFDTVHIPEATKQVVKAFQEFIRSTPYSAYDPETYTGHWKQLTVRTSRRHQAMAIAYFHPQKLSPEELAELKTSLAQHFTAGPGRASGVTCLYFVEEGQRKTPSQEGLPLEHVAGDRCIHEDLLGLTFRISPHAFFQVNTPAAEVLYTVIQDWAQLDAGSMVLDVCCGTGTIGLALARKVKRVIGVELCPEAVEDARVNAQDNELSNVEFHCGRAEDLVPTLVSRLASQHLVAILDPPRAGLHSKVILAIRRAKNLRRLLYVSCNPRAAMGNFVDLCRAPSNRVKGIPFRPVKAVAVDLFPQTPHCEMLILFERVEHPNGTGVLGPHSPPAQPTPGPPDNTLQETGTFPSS
Sequence of UniProt Q15642 (Q15642 whole entry, looked up): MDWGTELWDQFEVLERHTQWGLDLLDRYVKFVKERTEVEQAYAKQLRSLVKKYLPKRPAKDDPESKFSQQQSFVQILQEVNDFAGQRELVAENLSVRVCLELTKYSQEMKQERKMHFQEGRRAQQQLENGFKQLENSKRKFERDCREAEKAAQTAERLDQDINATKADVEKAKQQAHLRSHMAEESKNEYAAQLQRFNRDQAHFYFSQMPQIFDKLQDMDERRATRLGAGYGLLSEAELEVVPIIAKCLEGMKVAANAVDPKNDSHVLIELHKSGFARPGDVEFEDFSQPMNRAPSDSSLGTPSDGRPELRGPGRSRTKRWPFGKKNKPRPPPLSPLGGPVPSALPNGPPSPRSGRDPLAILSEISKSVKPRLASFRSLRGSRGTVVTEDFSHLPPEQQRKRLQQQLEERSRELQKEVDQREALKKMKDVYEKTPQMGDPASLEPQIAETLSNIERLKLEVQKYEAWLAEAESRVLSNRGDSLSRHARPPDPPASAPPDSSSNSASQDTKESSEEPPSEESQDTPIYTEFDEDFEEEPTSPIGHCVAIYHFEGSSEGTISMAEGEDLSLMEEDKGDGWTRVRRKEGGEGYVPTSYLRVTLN
Sequence of UniProt Q12888 (Q12888 whole entry, looked up): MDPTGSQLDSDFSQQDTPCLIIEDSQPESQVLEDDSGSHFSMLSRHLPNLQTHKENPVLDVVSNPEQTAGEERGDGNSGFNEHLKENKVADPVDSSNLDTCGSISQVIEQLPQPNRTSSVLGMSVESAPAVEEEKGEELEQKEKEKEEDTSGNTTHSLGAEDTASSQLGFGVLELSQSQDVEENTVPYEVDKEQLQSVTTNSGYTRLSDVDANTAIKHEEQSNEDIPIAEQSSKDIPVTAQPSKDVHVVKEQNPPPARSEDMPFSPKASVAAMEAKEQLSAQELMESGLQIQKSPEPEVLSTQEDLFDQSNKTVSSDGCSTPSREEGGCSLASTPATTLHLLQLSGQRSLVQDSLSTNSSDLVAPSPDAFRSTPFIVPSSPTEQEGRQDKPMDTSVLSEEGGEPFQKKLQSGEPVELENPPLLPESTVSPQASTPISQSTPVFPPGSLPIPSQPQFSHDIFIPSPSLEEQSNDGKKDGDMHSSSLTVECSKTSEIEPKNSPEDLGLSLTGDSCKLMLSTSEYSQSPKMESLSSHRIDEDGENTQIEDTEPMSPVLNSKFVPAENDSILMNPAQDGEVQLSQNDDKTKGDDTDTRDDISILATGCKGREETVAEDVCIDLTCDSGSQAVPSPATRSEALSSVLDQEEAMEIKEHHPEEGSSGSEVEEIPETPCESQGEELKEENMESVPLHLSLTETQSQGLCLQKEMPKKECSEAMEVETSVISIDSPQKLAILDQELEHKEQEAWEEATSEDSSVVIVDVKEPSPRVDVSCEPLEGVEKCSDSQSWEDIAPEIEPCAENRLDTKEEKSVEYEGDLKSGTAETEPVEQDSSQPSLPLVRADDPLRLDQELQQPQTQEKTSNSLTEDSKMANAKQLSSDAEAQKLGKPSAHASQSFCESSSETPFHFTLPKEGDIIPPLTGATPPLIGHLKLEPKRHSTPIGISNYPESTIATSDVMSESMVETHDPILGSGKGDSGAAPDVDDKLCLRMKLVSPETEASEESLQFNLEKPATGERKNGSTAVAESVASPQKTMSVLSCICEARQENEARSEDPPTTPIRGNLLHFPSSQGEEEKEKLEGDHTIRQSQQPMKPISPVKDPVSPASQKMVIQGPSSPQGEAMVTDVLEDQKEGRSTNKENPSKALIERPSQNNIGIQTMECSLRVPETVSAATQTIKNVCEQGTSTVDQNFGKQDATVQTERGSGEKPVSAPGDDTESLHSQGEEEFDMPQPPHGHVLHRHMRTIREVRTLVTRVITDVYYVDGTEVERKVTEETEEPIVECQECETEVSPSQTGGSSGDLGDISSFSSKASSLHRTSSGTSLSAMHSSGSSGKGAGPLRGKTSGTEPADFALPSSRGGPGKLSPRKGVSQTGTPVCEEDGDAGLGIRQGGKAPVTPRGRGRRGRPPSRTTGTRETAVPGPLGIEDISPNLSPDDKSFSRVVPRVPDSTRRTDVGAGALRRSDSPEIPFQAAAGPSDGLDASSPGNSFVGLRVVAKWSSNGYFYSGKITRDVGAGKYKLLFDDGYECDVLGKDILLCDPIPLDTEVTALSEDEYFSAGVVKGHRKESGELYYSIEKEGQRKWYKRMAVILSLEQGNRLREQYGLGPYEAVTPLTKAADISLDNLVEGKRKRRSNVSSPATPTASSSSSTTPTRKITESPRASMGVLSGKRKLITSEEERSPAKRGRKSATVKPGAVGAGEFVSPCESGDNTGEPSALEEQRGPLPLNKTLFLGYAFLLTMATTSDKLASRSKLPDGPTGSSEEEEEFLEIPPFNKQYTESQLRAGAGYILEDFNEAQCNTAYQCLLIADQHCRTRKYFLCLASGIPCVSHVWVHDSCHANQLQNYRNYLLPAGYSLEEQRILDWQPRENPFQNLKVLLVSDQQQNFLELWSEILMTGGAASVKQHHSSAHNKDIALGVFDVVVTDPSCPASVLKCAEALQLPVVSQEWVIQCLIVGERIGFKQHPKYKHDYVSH
Sequence of UniProt P49754 (P49754 whole entry, looked up): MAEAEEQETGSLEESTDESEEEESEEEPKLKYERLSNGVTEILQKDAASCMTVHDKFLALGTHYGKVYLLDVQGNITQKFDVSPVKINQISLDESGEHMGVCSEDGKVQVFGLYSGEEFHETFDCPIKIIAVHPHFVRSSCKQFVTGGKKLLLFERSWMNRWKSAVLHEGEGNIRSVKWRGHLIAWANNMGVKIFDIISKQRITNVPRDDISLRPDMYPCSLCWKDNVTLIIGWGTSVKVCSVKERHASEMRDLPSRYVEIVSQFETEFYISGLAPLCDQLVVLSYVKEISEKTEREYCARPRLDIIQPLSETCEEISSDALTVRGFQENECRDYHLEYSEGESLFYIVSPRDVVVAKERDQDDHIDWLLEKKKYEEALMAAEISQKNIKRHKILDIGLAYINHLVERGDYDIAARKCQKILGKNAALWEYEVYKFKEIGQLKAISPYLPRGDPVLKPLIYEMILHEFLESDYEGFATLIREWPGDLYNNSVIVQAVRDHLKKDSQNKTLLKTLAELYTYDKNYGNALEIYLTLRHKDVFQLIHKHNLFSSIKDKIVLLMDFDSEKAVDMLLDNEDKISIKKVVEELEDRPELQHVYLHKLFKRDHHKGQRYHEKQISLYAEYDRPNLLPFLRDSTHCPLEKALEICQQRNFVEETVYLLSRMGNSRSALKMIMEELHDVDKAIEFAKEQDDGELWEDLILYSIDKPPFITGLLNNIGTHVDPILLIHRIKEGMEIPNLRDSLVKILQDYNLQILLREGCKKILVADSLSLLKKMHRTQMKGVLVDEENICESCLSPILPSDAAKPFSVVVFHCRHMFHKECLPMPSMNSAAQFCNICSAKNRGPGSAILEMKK
Sequence of UniProt Q9UDW1 (Q9UDW1 whole entry, looked up): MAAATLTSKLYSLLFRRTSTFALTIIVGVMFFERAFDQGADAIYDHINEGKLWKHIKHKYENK
Sequence of UniProt Q99986 (Q99986 whole entry, looked up): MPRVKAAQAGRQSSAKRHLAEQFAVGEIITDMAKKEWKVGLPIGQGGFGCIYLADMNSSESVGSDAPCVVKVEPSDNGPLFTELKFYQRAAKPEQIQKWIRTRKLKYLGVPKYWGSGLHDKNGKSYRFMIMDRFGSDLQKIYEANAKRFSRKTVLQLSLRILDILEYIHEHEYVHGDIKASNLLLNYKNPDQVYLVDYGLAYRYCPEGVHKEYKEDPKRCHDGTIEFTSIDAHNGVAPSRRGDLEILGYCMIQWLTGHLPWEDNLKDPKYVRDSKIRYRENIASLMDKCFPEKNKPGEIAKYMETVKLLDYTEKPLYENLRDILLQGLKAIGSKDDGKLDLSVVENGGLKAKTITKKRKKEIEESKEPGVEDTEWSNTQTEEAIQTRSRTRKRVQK

Row | Target | log2 fold change [1] | log2 fold change (filanesib) | log2 fold change (zotarolimus) | log2 fold change (idasanutlin) | log2 fold change (alisertib) | log2 fold change [2] | log2 fold change (gefitinib) | log2 fold change [3] | log2 fold change (lapatinib) | log2 fold change (pictilisib) | log2 fold change [4] | log2 fold change (crizotinib) | log2 fold change [5] | log2 fold change [6] | log2 fold change (duvelisib) | log2 fold change (gandotinib) | log2 fold change (tozasertib) | log2 fold change [7] | log2 fold change (doramapimod) | log2 fold change (ispinesib)
1 | XPOT (UniProt O43592) | 0.011 | -0.052 | 0.022 | -0.073 | -0.059 | 0.033 | -0.023 | -0.046 | -0.028 | 0.023 | 0.009 | -0.123 | 0.024 | -0.001 | 0.005 | -0.177 | 0.15 | 0.068 | -0.011 | -0.12
2 | UQCR10 (UniProt Q9UDW1) | -0.084 | -0.05 | -0.02 | 0.031 | -0.005 | 0.037 | -0.028 | 0.022 | -0.038 | -0.063 | -0.036 | 0.079 | 0.071 | -0.043 | 0.089 | -0.403 (active) | 0.013 | 0.013 | -0.025 | 0.095
3 | TP53BP1 isoform 2 (UniProt Q12888) | 0.006 | 0.059 | 0.054 | 0.04 | 0.046 | -0.089 | -0.014 | -0.041 | 0.028 | 0 | 0.025 | 0.076 | -0.001 | 0.018 | -0.025 | -0.053 | 0.205 | 0.066 | 0.036 | 0.002
4 | TRMT2A (UniProt Q8IZ69) | -0.322 (active) | 0.061 | 0.016 | 0.04 | -0.051 | -0.158 | -0.006 | -0.071 | 0.016 | -0.096 | -0.034 | -0.016 | -0.072 | 0.152 | -0.041 | 0.019 | 0.063 | 0.045 | 0.07 | -0.122
5 | WDHD1 (UniProt O75717) | 0.013 | -0.003 | 0.031 | 0.005 | 0.036 | 0.011 | 0.013 | -0.012 | 0.006 | -0.015 | 0.038 | 0.021 | 0.098 | -0.025 | 0.109 | -0.029 | 0.09 | 0.109 | -0.093 | 0.042
6 | TXNL1 (UniProt O43396) | 0.169 | 0.075 | 0.047 | -0.003 | -0.005 | 0.084 | 0.05 | -0.001 | 0.006 | 0.017 | 0.027 | 0.067 | -0.01 | -0.028 | 0.013 | -0.076 | 0.038 | 0.068 | -0.049 | 0.07
7 | VPS51 (UniProt Q9UID3) | 0.029 | -0.024 | -0.01 | -0.098 | -0.092 | 0.055 | 0.019 | -0.057 | -0.032 | 0.013 | -0.009 | -0.096 | -0.003 | 0.05 | 0.006 | -0.04 | 0.033 | 0.079 | 0.008 | -0.115
8 | TRIP10 (UniProt Q15642) | 0.054 | 0.01 | -0.007 | -0.061 | -0.026 | 0.083 | -0.014 | -0.04 | 0.021 | 0.033 | 0.08 | -0.009 | -0.085 | -0.026 | 0.005 | 0.044 | -0.003 | 0.038 | -0.036 | -0.021
9 | UBAP2L isoform 5 (UniProt Q14157) | -0.026 | -0.014 | -0.03 | -0.047 | -0.034 | 0 | -0.019 | 0.012 | 0 | -0.015 | -0.028 | 0.051 | -0.07 | -0.007 | 0.035 | 0.007 | -0.013 | 0.016 | -0.038 | 0.026
10 | TRIP10 isoform 2 (UniProt Q15642) | -0.032 | -0.213 | 0.013 | 0.128 | -0.029 | 0.109 | 0.062 | -0.09 | -0.083 | 0.06 | 0.132 | 0.056 | -0.007 | 0.108 | 0.001 | 0.147 | 0.101 | -0.089 | -0.035 | 0.309
11 | TSFM (UniProt P43897) | 0.152 | -0.146 | 0.042 | 0.039 | 0.047 | 0.12 | 0.117 | -0.002 | -0.006 | 0.066 | -0.083 | 0.171 | 0.152 | -0.104 | 0.044 | -0.083 | -0.033 | 0.095 | -0.095 | 0.398 (active)
12 | WASHC3 (UniProt Q9Y3C0) | 0.108 | -0.061 | 0.001 | 0.068 | 0.077 | 0.002 | -0.014 | 0.042 | -0.029 | 0.05 | -0.014 | -0.274 (active) | 0.096 | -0.039 | 0.012 | -0.041 | 0.021 | 0.014 | 0.048 | -0.4 (active)
13 | TOM1 isoform 2 (UniProt O60784) | -0.118 | -0.031 | -0.001 | 0.056 | -0.002 | -0.039 | -0.031 | 0 | 0.014 | -0.154 | 0.146 | -0.002 | 0.035 | -0.096 | 0.043 | 0.101 | 0.013 | 0.023 | -0.078 | -0.043
14 | VRK1 (UniProt Q99986) | 0.098 | -0.07 | -0.123 | -0.119 | 0.06 | 0.316 | -0.018 | -0.003 | -0.059 | 0.086 | 0.055 | -0.11 | 0.126 | 0.444 (active) | 0.168 | -0.067 | -0.096 | 0.161 | -0.075 | -0.077
15 | VPS41 (UniProt P49754) | 0.004 | -0.085 | 0.015 | -0.068 | 0.038 | -0.032 | -0.002 | -0.063 | 0.008 | -0.028 | 0.003 | -0.213 | -0.009 | 0.03 | 0.008 | -0.117 | 0.01 | 0.046 | 0.034 | -0.138
16 | UBE2S (UniProt Q16763) | 0.003 | 0.01 | 0.045 | -0.05 | 0.015 | 0.053 | -0.009 | 0.001 | -0.035 | 0.058 | 0.014 | 0.079 | 0.003 | -0.067 | 0.042 | -0.015 | 0.025 | 0.002 | 0.024 | 0.1
